Results as given in PubChem BioAssay (NCI).
The panel holds about 79,000 compounds, 15% with a hit somewhere; the sample as a whole holds those more often. Values without a mark were called inactive. The source made the active and inactive calls. Cut-off read from the data, not from the text of the source: active = growth inhibition above about 70%; inactive = the rest.

How the values were obtained:
[1] = NCI Yeast Anticancer Drug Screen. Data for the rad52 strain (AID 147);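 note: 0% = growth of vehicle-treated control cultures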; details: S. cerevisiae rad52 mutant growth inhibition, stronger effect = higher value
Procedure, shortened: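 Inhibition of yeast growth, referenced to vehicle controls, was the measured output for a strain with defective DNA damage repair.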

[2] = NCI Yeast Anticancer Drug Screen. Data for the rad50EPP+ strain (AID 151);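 note: 0% = growth of vehicle-treated control cultures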; details: S. cerevisiae rad50 mutant strain, stronger effect = higher value
Procedure, shortened: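 Genetically defined yeast (rad50EPP+, DNA damage repair alteration) is grown with compound, and inhibition of growth is expressed relative to vehicle-treated controls.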

[3] = NCI Yeast Anticancer Drug Screen. Data for the mgt1 strain (AID 153); details: S. cerevisiae mgt1 mutant growth inhibition, stronger effect = higher value
Procedure, shortened: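 In the mgt1 strain, test compounds were added and growth inhibition was determined relative to vehicle-treated controls.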

[4] = NCI Yeast Anticancer Drug Screen. Data for the rad50 strain (AID 155);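 note: 0% = growth of vehicle-only cultures of the same strain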; details: S. cerevisiae rad50 strain growth inhibition, stronger effect = higher value
Procedure, shortened: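 Readout: growth inhibition relative to vehicle-treated cultures. Compound exposure was carried out in a genetically defined yeast strain deficient in DNA damage repair.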

[5] = NCI Yeast Anticancer Drug Screen. Data for the mec2-1 strain (AID 157); details: S. cerevisiae mec2-1 strain, stronger effect = higher value
Procedure, shortened: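 Each compound was tested on mec2-1 yeast, a strain altered in DNA damage repair or cell cycle control. Growth inhibition is reported relative to vehicle.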

[6] = NCI Yeast Anticancer Drug Screen. Data for the rad14 strain (AID 159);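 note: 0% = growth of vehicle-treated control cultures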; details: S. cerevisiae rad14 strain growth inhibition, stronger effect = higher value
Procedure, shortened: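 Growth inhibition vs vehicle controls; genetically altered yeast strain (DNA damage repair defect) treated with test compounds.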

[7] = NCI Yeast Anticancer Drug Screen. Data for the sgs1 mgt1 strain (AID 161);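 note: 0% = growth of cultures given vehicle only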; details: S. cerevisiae sgs1 mgt1 strain, stronger effect = higher value
Procedure, shortened: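 Genetically altered yeast, compound exposure, growth inhibition relative to vehicle.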

[8] = NCI Yeast Anticancer Drug Screen. Data for the CLN2oe strain (AID 163);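 note: 0% = growth of vehicle-only control cultures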; details: S. cerevisiae CLN2oe strain, stronger effect = higher value
Procedure, shortened: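 First, the altered yeast strain was treated with each compound; second, its growth was measured; finally, inhibition was derived by comparison with vehicle controls.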

[9] = NCI Yeast Anticancer Drug Screen. Data for the cln2 rad14 strain (AID 165);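 note: 0% = growth equal to vehicle treated cultures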; details: S. cerevisiae cln2 rad14 strain, stronger effect = higher value
Procedure, shortened: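 Test compounds were added to cln2 rad14 yeast cultures; inhibition of growth was then determined by comparison with vehicle treatment.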

[10] = NCI Yeast Anticancer Drug Screen. Data for the bub3 strain (AID 167); details: S. cerevisiae bub3 mutant strain, stronger effect = higher value
Procedure, shortened: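 Readout: yeast growth inhibition, expressed relative to vehicle-only wells. The test organism is a mutant strain from a panel with lesions in DNA repair or checkpoint genes.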

[11] = NCI Yeast Anticancer Drug Screen. Data for the wt2 strain (AID 169);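 note: 0% = growth of vehicle-treated yeast cultures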; details: S. cerevisiae wt2 strain growth inhibition, stronger effect = higher value
Procedure, shortened: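 The panel's yeast strains carry defined changes in DNA repair or cell cycle genes. Each strain is grown with compound, and growth loss is scored relative to vehicle.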

[12] = NCI Yeast Anticancer Drug Screen. Data for the mlh1 strain (AID 171);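 note: 0% = growth of vehicle-treated control cultures of the same strain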; details: S. cerevisiae mlh1 strain growth inhibition, stronger effect = higher value
Procedure, shortened: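 Inhibition values reflect reduced yeast growth in the presence of compound, referenced to vehicle controls, using a strain chosen for its alteration in DNA repair or cell cycle control.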

[13] = NCI Yeast Anticancer Drug Screen. Data for the sgs1 strain (AID 173);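 note: 0% = growth of vehicle-only control cultures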; details: S. cerevisiae sgs1 mutant, stronger effect = higher value
Procedure, shortened: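 Vehicle-treated cultures served as reference for growth inhibition of a yeast strain altered in DNA damage repair or cell cycle control after compound exposure.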

[14] = NCI Yeast Anticancer Drug Screen. Data for the mlh1 rad18 strain (AID 175); details: S. cerevisiae mlh1 rad18 strain growth inhibition, stronger effect = higher value
Procedure, shortened: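 Inhibition values reflect reduced growth of mutant yeast versus vehicle-treated controls following compound exposure; the mutations affect DNA damage repair.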

[15] = NCI Yeast Anticancer Drug Screen. Data for the rad18 strain (AID 177); details: S. cerevisiae rad18 mutant growth inhibition, stronger effect = higher value
Procedure, shortened: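 Steps: expose repair-mutant yeast to compound; measure growth; express as inhibition relative to vehicle control.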

[16] = at 5.0 µM (retest, dose inferred, filed as 0.5)
[17] = at 50.0 µM (retest, dose inferred, filed as 5.0)

**Q.** For `Cc1ccc(S(=O)(=O)NC(=O)NC2=NC(C)(C)N(c3ccc(Cl)c(Cl)c3)C(N)=N2)cc1`, which growth inhibition ([1]; at 1.2 µM) is on record?
**A.** -2%

**Q.** What about the growth inhibition ([1]; at 3.7 µM) of the same compound?
**A.** -2%

**Q.** And the growth inhibition ([1]; at 11.0 µM)?
**A.** -1%

**Q.** What about the growth inhibition ([1]; at 33.0 µM) of the same compound?
**A.** -3%

**Q.** What about the growth inhibition ([1]; at 100.0 µM) of the same compound?
**A.** -3%

**Q.** What about the growth inhibition ([2]; at 1.2 µM) of the same compound?
**A.** -2%

**Q.** What about the growth inhibition ([2]; at 3.7 µM) of the same compound?
**A.** -3%

**Q.** And the growth inhibition ([2]; at 11.0 µM)?
**A.** -1%

**Q.** What about the growth inhibition ([2]; at 33.0 µM) of the same compound?
**A.** -2%

**Q.** What about the growth inhibition ([2]; at 100.0 µM) of the same compound?
**A.** 4%

**Q.** And the growth inhibition ([3]; at 1.2 µM)?
**A.** 0%

**Q.** And the growth inhibition ([3]; at 3.7 µM)?
**A.** -1%

**Q.** And the growth inhibition ([3]; at 11.0 µM)?
**A.** -4%

**Q.** What about the growth inhibition ([3]; at 33.0 µM) of the same compound?
**A.** 1%

**Q.** And the growth inhibition ([3]; at 100.0 µM)?
**A.** -5%

**Q.** And the growth inhibition ([4]; at 1.2 µM)?
**A.** -2%

**Q.** And the growth inhibition ([4]; at 3.7 µM)?
**A.** -4%

**Q.** And the growth inhibition [4, 16]?
**A.** 7%

**Q.** What about the growth inhibition ([4]; at 11.0 µM) of the same compound?
**A.** -5%

**Q.** What about the growth inhibition ([4]; at 33.0 µM) of the same compound?
**A.** -3%

**Q.** And the growth inhibition [4, 17]?
**A.** 1%

**Q.** What about the growth inhibition ([4]; at 50.0 µM) of the same compound?
**A.** -1.3%

**Q.** And the growth inhibition ([4]; at 100.0 µM)?
**A.** -4%

**Q.** What about the growth inhibition ([5]; at 1.2 µM) of the same compound?
**A.** -2%

**Q.** And the growth inhibition ([5]; at 3.7 µM)?
**A.** 2%

**Q.** What about the growth inhibition [5, 16] of the same compound?
**A.** 1%

**Q.** What about the growth inhibition ([5]; at 11.0 µM) of the same compound?
**A.** 4%

**Q.** And the growth inhibition ([5]; at 33.0 µM)?
**A.** -3%

**Q.** And the growth inhibition [5, 17]?
**A.** -3%

**Q.** What about the growth inhibition ([5]; at 50.0 µM) of the same compound?
**A.** -3.35%

**Q.** What about the growth inhibition ([5]; at 100.0 µM) of the same compound?
**A.** -3%

**Q.** What about the growth inhibition ([6]; at 1.2 µM) of the same compound?
**A.** -1%

**Q.** And the growth inhibition ([6]; at 3.7 µM)?
**A.** 0%

**Q.** What about the growth inhibition ([6]; at 11.0 µM) of the same compound?
**A.** 1%

**Q.** And the growth inhibition ([6]; at 33.0 µM)?
**A.** 1%

**Q.** And the growth inhibition ([6]; at 100.0 µM)?
**A.** 0%

**Q.** What about the growth inhibition [7, 16] of the same compound?
**A.** 6%

**Q.** What about the growth inhibition [7, 17] of the same compound?
**A.** -6%

**Q.** And the growth inhibition ([7]; at 50.0 µM)?
**A.** 4.25%

**Q.** And the growth inhibition ([8]; at 1.2 µM)?
**A.** -9%

**Q.** And the growth inhibition ([8]; at 3.7 µM)?
**A.** -5%

**Q.** What about the growth inhibition ([8]; at 11.0 µM) of the same compound?
**A.** -5%

**Q.** And the growth inhibition ([8]; at 33.0 µM)?
**A.** -1%

**Q.** And the growth inhibition ([8]; at 100.0 µM)?
**A.** -11%

**Q.** And the growth inhibition [9, 16]?
**A.** 1%

**Q.** What about the growth inhibition [9, 17] of the same compound?
**A.** 1%

**Q.** And the growth inhibition ([9]; at 50.0 µM)?
**A.** 79.4% (active)

**Q.** And the growth inhibition ([10]; at 1.2 µM)?
**A.** -2%

**Q.** And the growth inhibition ([10]; at 3.7 µM)?
**A.** -7%

**Q.** And the growth inhibition [10, 16]?
**A.** 1%

**Q.** And the growth inhibition ([10]; at 11.0 µM)?
**A.** -6%

**Q.** And the growth inhibition ([10]; at 33.0 µM)?
**A.** -8%

**Q.** And the growth inhibition [10, 17]?
**A.** -1%

**Q.** What about the growth inhibition ([10]; at 50.0 µM) of the same compound?
**A.** -23.9%

**Q.** And the growth inhibition ([10]; at 100.0 µM)?
**A.** -5%

**Q.** What about the growth inhibition ([11]; at 1.2 µM) of the same compound?
**A.** -3%

**Q.** What about the growth inhibition ([11]; at 3.7 µM) of the same compound?
**A.** -4%

**Q.** What about the growth inhibition ([11]; at 11.0 µM) of the same compound?
**A.** -3%

**Q.** And the growth inhibition ([11]; at 33.0 µM)?
**A.** -4%

**Q.** What about the growth inhibition ([11]; at 100.0 µM) of the same compound?
**A.** -3%

**Q.** And the growth inhibition ([12]; at 1.2 µM)?
**A.** -1%

**Q.** And the growth inhibition ([12]; at 3.7 µM)?
**A.** 0%

**Q.** And the growth inhibition ([12]; at 11.0 µM)?
**A.** -1%

**Q.** What about the growth inhibition ([12]; at 33.0 µM) of the same compound?
**A.** 1%

**Q.** And the growth inhibition ([12]; at 100.0 µM)?
**A.** -3%

**Q.** And the growth inhibition ([13]; at 1.2 µM)?
**A.** -1%

**Q.** What about the growth inhibition ([13]; at 3.7 µM) of the same compound?
**A.** -2%

**Q.** What about the growth inhibition ([13]; at 11.0 µM) of the same compound?
**A.** -1%

**Q.** What about the growth inhibition ([13]; at 33.0 µM) of the same compound?
**A.** -2%

**Q.** And the growth inhibition ([13]; at 100.0 µM)?
**A.** -2%

**Q.** What about the growth inhibition [14, 16] of the same compound?
**A.** 0%

**Q.** What about the growth inhibition [14, 17] of the same compound?
**A.** 47%

**Q.** What about the growth inhibition ([14]; at 50.0 µM) of the same compound?
**A.** 2.35%

**Q.** What about the growth inhibition ([15]; at 1.2 µM) of the same compound?
**A.** -1%

**Q.** What about the growth inhibition ([15]; at 3.7 µM) of the same compound?
**A.** 2%

**Q.** What about the growth inhibition ([15]; at 11.0 µM) of the same compound?
**A.** 4%

**Q.** What about the growth inhibition ([15]; at 33.0 µM) of the same compound?
**A.** 1%

**Q.** What about the growth inhibition ([15]; at 100.0 µM) of the same compound?
**A.** -1%
